35 compounds from ChEMBL document CHEMBL3433997, “St. Jude Leishmania screening dataset” (2016) can be followed below.

Assay type in all cases: functional
Experiment [1] deals with Solute carrier family 2, facilitated glucose transporter member 1 (Homo sapiens) (UniProt P11166). Put plainly: ST_JUDE_LEISH: Cytotoxicity at 2uM final concentration against transgenic Leishmania Mexicana promastigotes LmGLUT1 that are glucose transport deficient and complemented with the human glucose transporter GLUT1. Activity is measured by DNA content using SYBR green in vitro.
Sequence of Solute carrier family 2, facilitated glucose transporter member 1 (Homo sapiens) (P11166 whole entry): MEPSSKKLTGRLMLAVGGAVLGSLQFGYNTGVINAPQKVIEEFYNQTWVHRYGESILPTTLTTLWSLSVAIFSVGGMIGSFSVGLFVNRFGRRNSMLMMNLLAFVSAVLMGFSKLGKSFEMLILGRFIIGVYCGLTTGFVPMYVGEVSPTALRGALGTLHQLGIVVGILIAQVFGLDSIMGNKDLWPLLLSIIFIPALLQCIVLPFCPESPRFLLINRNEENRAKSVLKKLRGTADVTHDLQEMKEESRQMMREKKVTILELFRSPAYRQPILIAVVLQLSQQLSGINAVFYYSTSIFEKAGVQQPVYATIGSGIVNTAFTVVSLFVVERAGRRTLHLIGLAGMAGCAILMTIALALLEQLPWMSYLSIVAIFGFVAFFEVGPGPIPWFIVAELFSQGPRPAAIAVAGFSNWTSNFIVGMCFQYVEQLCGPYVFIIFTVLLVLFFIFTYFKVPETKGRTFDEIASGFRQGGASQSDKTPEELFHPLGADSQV

The target in experiment [2] is Hexose transporter 1 (Plasmodium falciparum) (UniProt O97467). Put plainly: ST_JUDE_LEISH: Cytotoxicity at 2uM final concentration against transgenic Leishmania Mexicana promastigotes LmPfHT that are glucose transport deficient and complemented with the Plasmodium falciparum hexose transporter. Activity is measured by DNA content using SYBR green in vitro.
For experiment [3], the target named is Glucose transporter (Leishmania mexicana) (UniProt O61059). Put plainly: ST_JUDE_LEISH: Cytotoxicity at 2uM final concentration against transgenic Leishmania Mexicana promastigotes LmGT2 that are glucose transport deficient and complemented with the L. Mexicana glucose transporter 2. Activity is measured by DNA content using SYBR green in vitro.

Each structure is given as a SMILES string.

Turning to `COc1ccc(OC)c2c1CC1NCC2c2c(OC)ccc(OC)c21` (stereo not given), the inhibition was 2.86% in experiment [1], 2.69% in experiment [2] and 0.54% in experiment [3].

Consider `O=C(Nc1ccccc1)Nc1cccc(-c2nn3c(OCCN4CCCC4)cccc3c2-c2ccncc2)c1`, for which the inhibition in experiment [1] was 5.75%; in experiment [2] it was 6.38%; in experiment [3], 6.34%.

With `CC(=O)N(C)/N=C/[C@H](CCc1ccccc1)NC(=O)[C@H](CC(C)C)NC(=O)c1cccc(OCCN2CCOCC2)c1`, the inhibition stood at 9.6% in experiment [1], 9.59% in experiment [2] and 8.5% in experiment [3].

Consider `O=C(c1cc(-c2cccs2)n[nH]1)N1CCN(S(=O)(=O)c2ccc(Cl)s2)CC1`, for which the values for the inhibition in experiment [1], in experiment [2] and in experiment [3] were 3.98%, 1.77% and 2.9%, respectively.

In the case of `CC(Cc1ccc(CN(CC(N)=O)Cc2ccc(CC(C)NCCc3cccc(Cl)c3)cc2)cc1)NCCc1cccc(Cl)c1` (stereo not given), the inhibition in experiment [1] was 3.67%; in experiment [2] it was -0.2%; in experiment [3] it was 7.2%.

Consider `NCCCNc1nccc(N2CCc3ncnc(Nc4ccc(OCc5cccc(F)c5)c(Cl)c4)c3C2)n1`, for which the inhibition in experiment [1] came out at 2.13%; in experiment [2], 4.48%; in experiment [3] it was 4.02%.

On to `COc1ccc(C(=O)CCC(=O)N(CCC2CCCN2C)Cc2ccc(-c3ccc(CNCCc4ccc(S(C)(=O)=O)cc4)cn3)cc2)cc1F` (stereo not given), for which the figures for the inhibition in experiment [1], in experiment [2] and in experiment [3] were 11.4%, 9.98% and 9.19%, respectively.

On to `CC(=O)c1c(Cc2ccccc2Cl)c[nH]c1C`, for which the inhibition in experiment [1] is 4.46%; in experiment [2], 3.16%; in experiment [3] it was -1.32%.

On to `CC1CN(c2ccc(NC(=O)c3ccsc3)cc2C(=O)N2CCN(Cc3ccc(C(C)(C)C)cc3)CC2)CC(C)O1` (stereo not given), for which the inhibition was -1.24% in experiment [1], 1.1% in experiment [2] and 0.3% in experiment [3].

Consider `O=C(Nc1cccc(CN2CCN(C(=O)c3cccc(F)c3)CC2)c1)c1cccs1`, for which the inhibition in experiment [1] is 0.66%; in experiment [2], 1.04%; in experiment [3] it was -0.67%.

Regarding `CC(CN1CCN(C)CC1)C(=O)Nc1cccc(-c2ccc(-c3nc4ccccc4[nH]3)cc2)c1` (stereo not given), the values for the inhibition in experiment [1], in experiment [2] and in experiment [3] were 0.63%, 1.17% and -1.58%, respectively.

As for `CCOc1cc(C(=O)NCCCN2CCN(c3cccc(Cl)c3)CC2)ccc1-c1nc2cc(Cl)c(F)cc2[nH]1`, the inhibition in experiment [1] is -0.54%; in experiment [2], -0.11%; in experiment [3] it was -0.18%.

For `Cn1cnc(CCNC(=O)c2ccc(-c3ccc(-c4nc5cc(F)ccc5[nH]4)cc3)cc2)c1`, the inhibition in experiment [1] came to 5.05%; in experiment [2] it was 5.92%; in experiment [3] it was 4.84%.

As to `CCOc1ccc(Br)cc1/C=C/C(=O)Nc1ccc(C2CCN(C)CC2)cc1`, the inhibition in experiment [1] stood at 9.52%; in experiment [2], 7.2%; in experiment [3], 5.47%.

Consider `CC[C@H](NC(=O)c1c(N)c(-c2sccc2Cl)nc2ccccc12)c1ccccc1`, for which the inhibition in experiment [1] turned out to be 3.8%; in experiment [2] it was 0.64%; in experiment [3], 1.74%.

For the compound `COc1ccc(OC)c2c1CCN(C)C2Cc1cccc2ccccc12` (stereo not given), the inhibition in experiment [1] turned out to be 3.52%; in experiment [2], 3.87%; in experiment [3], 1.61%.

In the case of `CCN(CC)CCCCCNc1c2ccc(Cl)cc2nc2ccc(OC)cc12`, the inhibition worked out at 2.17% in experiment [1], 1.26% in experiment [2] and 1.52% in experiment [3].

On to `NS(=O)(=O)c1ccccc1Nc1nc(Nc2ccc(N3CCOCC3)cc2)nc2c1CCC2`, for which the inhibition in experiment [1] came to 11.1%; in experiment [2], 4.49%; in experiment [3] it was 3.91%.

As to `CC(=O)N(C)c1cccc(C(=O)Nc2cccc(-c3cccc(-c4nc5cc(C(F)(F)F)ccc5[nH]4)c3)c2)c1`, the inhibition in experiment [1] amounted to 12.3%; in experiment [2], 12%; in experiment [3], 5.52%.

Regarding `S=C(Nc1cccc(Cl)c1)NC1CCN(c2ccnc3cc(Cl)ccc23)C1` (stereo not given), the inhibition came to 13.2% in experiment [1], 9.65% in experiment [2] and 9.07% in experiment [3].

For `Cc1cccc(-c2nn(-c3ccccc3)c3[nH]c(=O)c(CNC4CCCC4)cc23)c1`, the inhibition in experiment [1] was 2.26%; in experiment [2] it was 2.39%; in experiment [3], -0.29%.

Regarding `CCN(CC)CCN(Cc1ccc(-c2ccc(Cl)cc2)cc1)C(=O)Cn1c(CCc2cccc(F)c2F)nc(=O)c2ccccc21`, the results for the inhibition in experiment [1], in experiment [2] and in experiment [3] were -2.54%, -2.71% and -1.69%, respectively.

Consider `CS(=O)(=O)Cc1ccc(Nc2nccc(-c3c(-c4cccc(NC(=O)c5c(F)cccc5F)c4)nn4ccccc34)n2)cc1`, for which the inhibition in experiment [1] is 38.6%; in experiment [2], 18.8%; in experiment [3], 9.09%.

Consider `CC(C)CC(NC(=O)c1ccc(F)cc1)C(=O)N[C@H](/C=N/N1CCNC1=O)CC(C)C` (stereo not given in full), for which the inhibition was 3.16% in experiment [1], 4.41% in experiment [2] and 3.66% in experiment [3].

Take `O=C(Nc1ccc(-c2nc3ccccc3[nH]2)cc1)c1ccc(N2CCOCC2)c([N+](=O)[O-])c1`: the inhibition in experiment [1] was -0.45%; in experiment [2] it was -0.76%; in experiment [3] it was -0.91%.

`CCCNc1ccc(-c2cc(C(N)=O)c3[nH]cc(C4CCN(S(=O)(=O)CC)CC4)c3c2)cn1`: the results for the inhibition in experiment [1], in experiment [2] and in experiment [3] were 3.86%, 6.54% and 3.64%, respectively.

As to `CC(Cc1ccc(COc2ccc(CC(CO)NCCc3cccc(Cl)c3)cc2)cc1)NCCc1cccc(Cl)c1` (stereo not given), the inhibition in experiment [1] worked out at 51.7%; in experiment [2], 38.4%; in experiment [3] it was 69.3%.

Consider `CCn1ccc2c(N3CCCC3=O)cc(C(=O)N[C@@H](Cc3ccccc3)[C@H](O)CNCc3cccc(OC)c3)cc21`, for which the results for the inhibition in experiment [1], in experiment [2] and in experiment [3] were 1.06%, 1.98% and 0.14%, respectively.

`O=C(O[C@@H]1CN[C@H](C#Cc2cc3c(Nc4ccc5c(cnn5Cc5ccccc5)c4)ncnc3s2)C1)N1CCCC1`: the figures for the inhibition in experiment [1], in experiment [2] and in experiment [3] were -0.49%, 0.25% and -0.78%, respectively.

Turning to `CCCCCCOc1ccc(N2C(N)=NC(N)=NC2(C)C)cc1`, the inhibition is 1.45% in experiment [1], 1.46% in experiment [2] and 0.46% in experiment [3].

In the case of `COc1cc2nccc(Nc3ccc(NC(=O)c4ccc(C)cc4)c(O)c3)c2cc1OC`, the inhibition was found to be 6.88% in experiment [1], 9.16% in experiment [2] and 2.92% in experiment [3].

Turning to `CCCCNC(=O)[C@H](CC1CCCCC1)NC(=O)c1ccc(O)c(-c2ccc(Cl)c(Cl)c2)c1`, the results for the inhibition in experiment [1], in experiment [2] and in experiment [3] were -0.2%, -1.98% and 0.36%, respectively.

In the case of `CC(=O)Nc1csc(-c2cnc(/C=C(\C)C[C@@H]3OC[C@H](C[C@@H]4O[C@H]4[C@@H](C)[C@H](C)O)[C@@H](O)[C@H]3O)o2)c1`, the inhibition in experiment [1] is 3.6%; in experiment [2], 4.42%; in experiment [3] it was 2.39%.

Take `O=C(Nc1ccc2c(c1)CCN2C1CCN(Cc2cc(F)cc(F)c2F)C1)c1ccco1` (stereo not given): the figures for the inhibition in experiment [1], in experiment [2] and in experiment [3] were 1.75%, 2.07% and 3.47%, respectively.

In the case of `Cn1cc(C(=O)Nc2cccc(-c3cccc(-c4nc5cc(F)ccc5[nH]4)c3)c2)n(C)c1=O`, the results for the inhibition in experiment [1], in experiment [2] and in experiment [3] were 8.03%, 5.98% and 5.83%, respectively.

As usually defined, the inhibition is the drop in the measured response relative to a control, in per cent.
